Test results published in the OligoGym collection.

molecular target: IKBKAP; assay: pooled miR-30 sensor sort-seq; sequence = guide strand; conditions: shRNA
Also: reference of the scale not given here.

Sequence | sensor-assay potency score (higher = more potent)
TTCTGAACCAATGAGCACCGTC | -0.483
TATTTGTCTATAGTAAACCGCT | -0.467
TTGCAGTAGAATTGGGACCTAG | -0.443
TCTTCGTGACATCTTCTTCTTT | -0.422
TTCTATAATATCCAGTCTGTTA | -1.24
TTGAATATCCCTGAACTCCAGG | -0.562
TAATTCATTAACATCTACCAGA | -0.538
TATAACTTCAGAGCTTCGTTAT | -0.855
TAGCATCGCAGACAAGGTCTAT | -0.408
TTGTCTATAGTAAACCGCTGAT | -0.619
TTCTTCTGTTGATCTTTGGTGG | -0.174

molecular target: IKBKB; assay: as above; conditions: shRNA

Sequence | sensor-assay potency score (higher = more potent)
TTGCTCCTCTAGGTCGTCCAGC | -1.32
TAAGTCCACAATGTCGGTCTGC | -0.424
TTGCTTGCTCCTCTAGGTCGTC | -0.796
TTTGAATTGGACACTGTCCAGT | -0.0592
TTCGCTAACAACAATGTCCACC | -0.709
TTTTGTGTATTAACCTCTGTTC | -0.501
TAGTCTCCTGTACAGCTCCCTT | -1.81
TTGAAAACTTCACCGTTCCATT | -0.697
TTTCCTGATTGTGCCATCGGAT | -0.945
TCTTCTTCCGTCTGTAACCAGC | -1.13
TTGCTCGCTGTACTTCTCCAGG | -0.598
TAAGTTTAAGATGTCATCCAGG | -0.453

molecular target: IKBKG; assay: as above; conditions: shRNA

Sequence | sensor-assay potency score (higher = more potent)
TTAGTGGCAGCCTCCAAGCGAC | -1.14
TTGCACATGAGGAACTCCTTCT | 0.171
TTCAGTTTGCTGTACTCCCTCT | -0.286
TTTGCTGTACTCCCTCTGCAGC | -0.913
TACGTCCTGATCTGCTGCCGGG | -1.55
TGTGGTTGTCGTATTCTTGGAA | 0.455
TTGGAAATGCAGAAGCTCCTCG | 0.49
TCGTATTCTTGGAAGAGCTGGT | 0.277
TTATCGATCACCTCCTGTTTGG | -0.717
TCACAATCTTGTGCTGCTCGGC | -0.555
TTCCTCATGTCCTCGATCCTGG | -0.0606
TTTGAGATCTTCCAGCTGCATT | -1.36

molecular target: IL10; assay: as above; conditions: shRNA

Sequence | sensor-assay potency score (higher = more potent)
TAACAACAAGTTGTCCAGCTGA | 0.191
AAGAAAGTCTTCACTCTGCTGA | 0.0469
TTAACAACAAGTTGTCCAGCTG | -0.0308
TTGCTCTTGTTTTCACAGGGAA | -0.544
TTTAACAACAAGTTGTCCAGCT | 0.786
